Measured values: PubChem BioAssay
The source made the active and inactive calls.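 The calls were made as follows, unless noted: active = a full or partial loss of lipid-probe fluorescence in the fish gall bladder, intestine or both, judged by eye; inactive = no fluorescence loss, or compound toxic to the fish.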

Tests used:
[1] = inhibitors of TNFa-induced NFkB p65 translocation, primary screen, imaging, HUVEC, MLSMR starter and 10KST1 sets (AID 438;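 active = inhibition above 20% together with a positive visual image hit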;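 also: compound added about 3h40 before a 20 min TNFalpha stimulation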;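 as to inhibition: signal is the nuclear over cytoplasmic p65 intensity ratio per well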); conditions: HUVEC TNFa-induced p65 nuclear translocation; cell count: measured here: nuclei count (cytotoxicity indicator), at 2.08 µM unless noted; inhibition: at 2 µM, stronger effect = higher value unless noted
[2] = endothelial E-selectin expression blockers – imaging, HUVEC, immunofluorescence, MLSMR starter and 10KST1 sets, primary screen (AID 487;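 active = visually confirmed hit in the image check and inhibition above 20%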;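 as to inhibition: signal is fraction of cell area covered by stained E-selectin grains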;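 as to nuclei count: 100% = median nuclei count of all wells on the same plate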); conditions: HUVEC TNFalpha-induced E-selectin immunofluorescence imaging, at 2 µM; inhibition: stronger effect = higher value; nuclei count: measured here: cell number, toxicity
[3] = Primary imaging screen for DUSP6 inhibitors that restore phospho-Erk in transfected HeLa cells, chemical complementation (AID 609;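 active = compounds giving at least 50% inhibition in the cell-based MKP-3 phosphatase rescue imaging test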;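 as to inhibition: phospho-Erk level distribution per well compared with pooled transfected vehicle control wells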); conditions: HeLa MKP-3 transfected, phospho-Erk imaging KS statistic, at 10 µM
[4] = target: Dual specificity protein phosphatase 6 (Homo sapiens) (UniProt Q16828); experiment: as above; conditions: HeLa MKP-3 transfected, phospho-Erk imaging KS statistic, at 10 µM, stronger effect = higher value
Sequence of Dual specificity protein phosphatase 6 (Homo sapiens) (Q16828 whole entry, looked up): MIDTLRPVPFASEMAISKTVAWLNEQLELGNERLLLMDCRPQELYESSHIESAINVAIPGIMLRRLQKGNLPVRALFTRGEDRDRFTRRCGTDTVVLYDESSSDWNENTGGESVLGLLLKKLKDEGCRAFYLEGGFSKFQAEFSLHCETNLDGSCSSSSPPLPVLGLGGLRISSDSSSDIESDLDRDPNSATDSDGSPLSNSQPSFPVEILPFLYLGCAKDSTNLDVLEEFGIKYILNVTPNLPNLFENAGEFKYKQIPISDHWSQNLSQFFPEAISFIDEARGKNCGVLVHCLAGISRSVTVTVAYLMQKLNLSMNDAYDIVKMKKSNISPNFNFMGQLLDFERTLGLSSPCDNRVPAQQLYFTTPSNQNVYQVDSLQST

[5] = target: Voltage-gated potassium channel subunit beta-2 (Rattus norvegicus) (UniProt P62483); experiment: inhibitors of rat Kvbeta2 reductase activity – biochemical, NADPH fluorescence, primary screen (AID 622;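 active = fluorescence slope higher than the sample average by over 3 SD, cut at about -0.22 in these data, passing the limit was not always enough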;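 also: slope of raw intensity against log time taken from 70 to 1610 s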); conditions: recombinant KvBeta, 4-cyanobenzaldehyde reduction, at 10 µM, stronger effect = higher value
Sequence of Voltage-gated potassium channel subunit beta-2 (Rattus norvegicus) (P62483 whole entry, looked up): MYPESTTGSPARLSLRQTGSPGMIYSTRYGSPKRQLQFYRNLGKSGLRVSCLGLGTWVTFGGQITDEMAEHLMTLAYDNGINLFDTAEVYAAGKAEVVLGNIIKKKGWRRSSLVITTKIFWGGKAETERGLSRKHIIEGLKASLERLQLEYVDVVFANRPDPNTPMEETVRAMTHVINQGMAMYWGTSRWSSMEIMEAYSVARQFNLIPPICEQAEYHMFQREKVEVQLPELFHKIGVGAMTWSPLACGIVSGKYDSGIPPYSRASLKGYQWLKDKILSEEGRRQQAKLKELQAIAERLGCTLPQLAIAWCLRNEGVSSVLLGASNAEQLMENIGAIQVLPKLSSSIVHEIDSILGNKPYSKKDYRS

[6] = target: Voltage-gated potassium channel subunit beta-2 (Rattus norvegicus) (UniProt P62483); experiment: enhancers of rat Kvbeta2 NADPH turnover – biochemical, NADPH fluorescence, primary screen (AID 623;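 active = NADPH fluorescence slope more negative than the mean of all samples by about 3 SD, 99.7% confidence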;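 also: fluorescence intensity change per second fitted from 20 to 320 s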); conditions: Recombinant KvBeta, NADPH fluorescence decrease slope, 10 min; at 10 µM; stronger effect = lower value
[7] = target: Alpha-2C adrenergic receptor (Homo sapiens) (UniProt P18825); experiment: compounds altering alpha2C-coupled GIRK flux – cell-based, HEK293 alpha2C/GIRK1/2, thallium flux, primary screen (AID 624;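 active = fluorescence slope after compound addition differing from the mean of all screened samples at 99.7% confidence, in either direction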;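 also: slope of fluorescence ratio to pre-addition baseline per second over 15 to 24 s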); conditions: thallium flux BTC fluorescence, at 10 µM, actives lie on both sides
Sequence of Alpha-2C adrenergic receptor (Homo sapiens) (P18825 whole entry, looked up): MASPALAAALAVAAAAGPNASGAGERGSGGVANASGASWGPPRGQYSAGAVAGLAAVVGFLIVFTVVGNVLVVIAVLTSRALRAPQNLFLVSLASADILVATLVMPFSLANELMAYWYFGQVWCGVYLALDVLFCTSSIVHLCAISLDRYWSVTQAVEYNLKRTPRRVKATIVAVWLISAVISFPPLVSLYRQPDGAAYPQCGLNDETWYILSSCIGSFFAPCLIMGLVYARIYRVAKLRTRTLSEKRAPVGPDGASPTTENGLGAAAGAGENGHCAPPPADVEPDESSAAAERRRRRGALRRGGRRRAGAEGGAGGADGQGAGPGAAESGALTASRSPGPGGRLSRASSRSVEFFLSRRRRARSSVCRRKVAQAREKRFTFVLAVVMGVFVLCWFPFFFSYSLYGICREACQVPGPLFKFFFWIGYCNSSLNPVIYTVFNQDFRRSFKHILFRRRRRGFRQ

[8] = inhibitors of larval lipid processing in zebrafish, primary screen, whole organism, PED6 fluorescence, gall bladder and intestine (AID 686); conditions: Zebrafish larvae PED6 lipid processing, fluorescence scoring;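 also: larvae 5 to 7 days old with five fish per well; signal comes from phospholipase A2 cleavage of quenched PED6 carried via bile; overnight exposure to compound and PED6 before scoring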
[9] = loss of swimming-algae plug formation – whole organism, Chlamydomonas reinhardtii, WT vs cilia-less mutant, absorbance, 96-well, primary screen (AID 463189;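 active = inhibition at or above 50% relative to wild type and mutant plate controls; inactive = inhibition below 50%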;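 also: 0% = wild type cc124 cells in DMSO and 100% = ciliumless bld1 mutant cells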); conditions: Chlamydomonas reinhardtii gravitaxis, OD600 absorbance, 2 days; at 10 µM; stronger effect = higher value
[10] = measured here: cell density z-score
[11] = measured here: nuclear c-Myc green intensity z-score
[12] = measured here: nuclear pErk red intensity z-score, stronger effect = higher value

Structure (SMILES)	cell count [1]	inhibition [1]	inhibition [2]	nuclei count [2] [%]	z-score [3, 10]	z-score [3, 11]	z-score [3, 12]	inhibition [4]	fluorescence slope [5]	NADPH fluorescence slope [6]	slope [7]	outcome [8]	inhibition [9]
CCOCCN1CCC(OC(C)=O)C(C)C1 (stereo unspecified)	461	-0.9% (inactive)	-83.1% (inactive)	115	-0.179	-1.35	-0.74	-6.86% (inactive)	-0.51 (inactive)	-0.000103 (inactive)	0.00675 (inactive)	inactive	-15.8% (inactive)
COc1ccc(C(=O)CN2CCOCC2)cc1F	662	-8.3% (inactive)	-111% (inactive)	168	-0.933	0.019	-0.631	5.57% (inactive)	-0.506 (inactive)	-5.2e-05 (inactive)	0.0047 (inactive)	inactive	0.889% (inactive)
CC(C)OC(=O)c1c(N)n(Cc2ccco2)c2nc3ccccc3nc12	337	-5.5% (inactive)	-136% (inactive)	108	-1.01	1.4	-1.07	-4.7% (inactive)	-0.101 (inactive)	1e-05 (inactive)	0.00512 (inactive)	inactive	1.76% (inactive)
CC(C)Cc1[nH]c(=O)c(C#N)c2c1CCC2	490	8.7% (inactive)	-51.3% (inactive)	119	0.582	0.998	-0.369	-1.75% (inactive)	-0.439 (inactive)	-4.3e-06 (inactive)	0.00495 (inactive)	inactive	20.8% (inactive)
CCOC(C(=O)OCC(O)CN(CC)CC)(c1ccccc1)c1ccccc1 (stereo unspecified)	598	-12.4% (inactive)	-341% (inactive)	184	-0.241	-0.53	1.71	-5.89% (inactive)	-0.446 (inactive)	-0.000326 (inactive)	0.00508 (inactive)	inactive	19.6% (inactive)
O=c1[nH]c(=O)n(Cc2ccco2)c(O)c1C=NCCN1CCOCC1	680	-12.4% (inactive)	-84.8% (inactive)	179	0.97	-1.61	0.194	-8.95% (inactive)	-0.384 (inactive)	-2.1e-05 (inactive)	0.00707 (inactive)	inactive	-10.1% (inactive)
CCC(=NCCN1CCCCC1)c1c(O)n(C)c(=O)n(C)c1=O	605	0.7% (inactive)	-61.5% (inactive)	154	0.767	-1.21	0.171	7.83% (inactive)	-0.517 (inactive)	-3.9e-05 (inactive)	0.00466 (inactive)	inactive	18% (inactive)
O=c1[nH]c(=O)n(Cc2ccco2)c(O)c1C=NCc1ccc2c(c1)OCO2	562	-4.8% (inactive)	50.7% (inactive)	148	-1.72	-1.79	-0.396	-8.76% (inactive)	-0.254 (inactive)	-1.2e-06 (inactive)	0.00624 (inactive)	inactive	18.3% (inactive)
CCC(=NCCOc1ccc(Cl)cc1)c1c(O)n(C)c(=O)n(C)c1=O	555	-7.6% (inactive)	-89.2% (inactive)	99.1	0.38	-2.81	0.837	13.2% (inactive)	-0.532 (inactive)	-0.00015 (inactive)	0.0044 (inactive)	inactive	19.1% (inactive)
CCOC(=O)[C@]1(C#N)[C@@H]2C=CC(C(C)=O)=CN2[C@@H](C(N)=O)[C@@H]1c1ccsc1	560	-5.3% (inactive)	-130% (inactive)	212	0.77	0.227	-0.321	-2.91% (inactive)	-0.358 (inactive)	-1.4e-05 (inactive)	-0.00125 (inactive)	inactive	13.7% (inactive)
CC(=NCCO)c1c(O)n(C)c(=O)n(C)c1=O	608	-15.1% (inactive)	-3.1% (inactive)	90.8	2.05	-1.46	-1.21	31% (inactive)	-0.432 (inactive)	-4.7e-06 (inactive)	0.00689 (inactive)	inactive	-8.68% (inactive)
CC(=O)OC1(c2ccc(C)cc2)CN2CCC1c1ccccc12 (stereo unspecified)	554	-10% (inactive)	-198% (inactive)	145	0.866	0.595	0.108	25.8% (inactive)	-0.502 (inactive)	-6.1e-05 (inactive)	0.00515 (inactive)	inactive	18.7% (inactive)
CN1CCc2nc(SCC(=O)OC(C)(C)C)c(C#N)cc2C1	606	-21.6% (inactive)	-56.3% (inactive)	178	-1.57	-0.211	0.501	16% (inactive)	-0.316 (inactive)	-4.7e-05 (inactive)	0.00437 (inactive)	inactive	102% (active)
CCOc1ccccc1-n1c(O)c(C=Nc2c(C)n(C)n(-c3ccccc3)c2=O)c(=O)[nH]c1=O	629	-13.3% (inactive)	-48.3% (inactive)	148	1.53	-0.137	0.143	22.7% (inactive)	-0.432 (inactive)	-4.9e-06 (inactive)	0.00796 (inactive)	inactive	0.366% (inactive)
O=c1[nH]c(=O)n(-c2cccc(Cl)c2)c(O)c1C=NCCN1CCCCC1	506	1.5% (inactive)	-67.4% (inactive)	143	-0.817	1.06	1.7	15% (inactive)	-0.435 (inactive)	-5.4e-05 (inactive)	0.00582 (inactive)	inactive	-0.905% (inactive)
O=c1[nH]c2ccccc2c(=O)n1-c1cccc(Cl)c1	545	-5.4% (inactive)	40% (inactive)	129	-1.11	2.35	0.728	-18.6% (inactive)	-0.461 (inactive)	-7e-06 (inactive)	0.00622 (inactive)	inactive	11.1% (inactive)
CCN(CC)CCCNC(=O)c1c(O)c2ccccc2n(Cc2ccccc2)c1=O	520	-4.8% (inactive)	-10.6% (inactive)	98.5	3.05	0.407	-1.44	15.8% (inactive)	-0.425 (inactive)	-6.7e-06 (inactive)	0.00401 (inactive)	inactive	-10.8% (inactive)
CCCCc1nc2ccccc2c(=O)n1-c1ccccc1O	619	-3.2% (inactive)	-6.5% (inactive)	178	-0.399	0.344	1.46	-4.78% (inactive)	-0.36 (inactive)	5.8e-06 (inactive)	0.00524 (inactive)	inactive	2.52% (inactive)
CCCCCCn1c(O)c(C=Nc2c(C)n(C)n(-c3ccccc3)c2=O)c(=O)[nH]c1=O	335	-9.2% (inactive)	-82.5% (inactive)	152	-0.0314	0.533	1.54	-7.01% (inactive)	-0.359 (inactive)	-0.000298 (inactive)	0.00815 (inactive)	inactive	5.18% (inactive)
CCCCn1c(O)c(C=NCCN2CCCCC2)c(=O)[nH]c1=O	430	0.6% (inactive)	17.7% (inactive)	87.8	0.907	-2.11	-0.0585	-4.7% (inactive)	-0.489 (inactive)	9.8e-06 (inactive)	0.00621 (inactive)	inactive	3.56% (inactive)
COCCOC(=O)c1c(N)n(Cc2ccco2)c2nc3ccccc3nc12	431	-13% (inactive)	-107% (inactive)	162	0.196	-0.0973	1.79	0.671% (inactive)	-0.0308 (inactive)	-7.2e-06 (inactive)	0.00535 (inactive)	inactive	15% (inactive)
CCCCOCCCn1c(N)c(C(=O)OC(C)COC)c2nc3ccccc3nc21 (stereo unspecified)	572	-16.3% (inactive)	-75.8% (inactive)	146	0.315	-0.916	-1.54	11.9% (inactive)	-0.0435 (inactive)	-1e-05 (inactive)	0.00527 (inactive)	inactive	21% (inactive)
CCN(CC)c1ccc(N=Cc2c(O)n(-c3cc(OC)ccc3OC)c(=O)[nH]c2=O)cc1	462	2.1% (inactive)	-25.3% (inactive)	172	-0.53	0.14	0.193	16.8% (inactive)	-0.37 (inactive)	-5.8e-05 (inactive)	0.00328 (inactive)	inactive	34.9% (inactive)
CCN(CC)CCN=C(C)c1c(O)n(-c2ccccc2OC)c(=O)[nH]c1=O	564	0.8% (inactive)	-34% (inactive)	88.8	-0.563	-1.02	1.36	-2.91% (inactive)	-0.555 (inactive)	-2.8e-05 (inactive)	0.0051 (inactive)	inactive	-0.4% (inactive)
O=c1c(C=NCCN2CCNCC2)c(O)n(C2CCCCC2)c(=O)n1C1CCCCC1	583	-5.8% (inactive)	-162% (inactive)	138	0.0473	0.939	0.718	3.97% (inactive)	-0.516 (inactive)	-3.1e-05 (inactive)	0.00535 (inactive)	inactive	2.5% (inactive)
COc1cc2[nH]c(=O)n(-c3cccc(Cl)c3)c(=O)c2cc1OC	636	-0.6% (inactive)	-128% (inactive)	159	0.96	-1.11	1.07	-1.12% (inactive)	-0.467 (inactive)	-0.000203 (inactive)	0.00492 (inactive)	inactive	-6.85% (inactive)
O=c1[nH]c(=O)n(C2CCCCC2)c(O)c1C=NCCCn1ccnc1	684	-20.4% (inactive)	-84.3% (inactive)	153	1.04	-1.34	-0.814	6.04% (inactive)	-0.428 (inactive)	6.8e-06 (inactive)	0.00637 (inactive)	inactive	0.521% (inactive)
